Source: PubChem BioAssay (NCATS)
Results filed as inconclusive are left out. Entries that show only a call come without a potency. A number with no mark means an inactive call. The source made the active and inactive calls. Unless noted, calls follow the shape of the dose curve; as a rule, active = well fitted inhibition curve with a large enough effect; inconclusive = small, poorly fitted or top-dose-only effect; inactive = no such curve, though single readings can be large or run the other way.

Experiments:
[1] = molecular target: Cytochrome P450 2C9 (Homo sapiens) (UniProt P11712); assay: qHTS Assay for Inhibitors and Substrates of Cytochrome P450 2C9 (AID 883); also: nearly all actives have a fitted effect of over 60% in size; also: potency is read from the fitted curve at half-maximal effect
Method in brief: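 Human CYP2C9 (10nM) hydroxylated Luciferin-H (100uM, at its KM) to luciferin in 25mM KPO4. Compound was preincubated 10 min at 37C, then NADPH regeneration started a 60 min reaction at 37C. Luminescence was read after detection reagent, normalized to 57uM sulphaphenazole.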

[2] = qHTS Assay for Identification of Small Molecule Agonists for Hypoxia Response Element Signaling Pathway (AID 914; active = well fitted activation curve with a large enough effect in the signal ratio, with a control signal flat, not every such curve was filed as active; the % refers to the signal ratio); conditions: ME-180 (cervical carcinoma) HRE-bla reporter, beta-lactamase ratio, CoCl2, 17 h; active compounds read high
Method in brief: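 Positive modulation of EC50 CoCl2-induced hypoxia response element signaling is measured in ME-180 cells with a beta-lactamase reporter. Compounds are titrated, incubation runs 17 hours, and %Activity derives from the blue/green ratio.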

[3] = molecular target: Cytochrome P450 2D6 (Homo sapiens) (UniProt P10635); assay: qHTS Assay for Inhibitors and Substrates of Cytochrome P450 2D6 (AID 891);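 also: luciferin methyl ether substrate demethylated by CYP2D6 with NADPH regeneration; nearly all actives have a fitted effect of over 60% in size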
Method in brief: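 Luminescent read-out of luciferin formed by 5 nM human CYP2D6 demethylating 30 uM Luciferin-ME EGE (Km level) over 60 min at room temperature after NADPH regeneration addition. Data normalized to full inhibition by 1.43 uM quinidine.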

[4] = molecular target: Cytochrome P450 2C19 (Homo sapiens) (UniProt P33261); assay: qHTS Assay for Inhibitors and Substrates of Cytochrome P450 2C19 (AID 899); also: nearly all actives have a fitted effect of over 60% in size; also: potency is read from the fitted curve at half-maximal effect
Method in brief: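 Human CYP2C19 (5nM) with Luciferin-H EGE at 10uM (its KM) in 50mM KPO4 was preincubated with compound for 10 min at 37C. NADPH regeneration started a 60 min 37C reaction. Luciferin was read by luminescence, normalized to 57uM ketoconazole.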

[5] = molecular target: Cytochrome P450 3A4 (Homo sapiens) (UniProt P08684); assay: qHTS Assay for Inhibitors and Substrates of Cytochrome P450 3A4 (AID 884); also: series mostly up to about 57 µM; nearly all actives have a fitted effect of over 50% in size
Method in brief: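 Luminescent readout of luciferin produced by CYP3A4 (20 nM) dealkylation of Luciferin-PPXE, 25 uM (its KM). NADPH-driven reaction ran 60 min at RT after 10 min compound preincubation; data scaled to 57 uM ketoconazole as 100% inhibition.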

Chain of Cytochrome P450 2C19 (Homo sapiens) (P33261 whole entry, looked up): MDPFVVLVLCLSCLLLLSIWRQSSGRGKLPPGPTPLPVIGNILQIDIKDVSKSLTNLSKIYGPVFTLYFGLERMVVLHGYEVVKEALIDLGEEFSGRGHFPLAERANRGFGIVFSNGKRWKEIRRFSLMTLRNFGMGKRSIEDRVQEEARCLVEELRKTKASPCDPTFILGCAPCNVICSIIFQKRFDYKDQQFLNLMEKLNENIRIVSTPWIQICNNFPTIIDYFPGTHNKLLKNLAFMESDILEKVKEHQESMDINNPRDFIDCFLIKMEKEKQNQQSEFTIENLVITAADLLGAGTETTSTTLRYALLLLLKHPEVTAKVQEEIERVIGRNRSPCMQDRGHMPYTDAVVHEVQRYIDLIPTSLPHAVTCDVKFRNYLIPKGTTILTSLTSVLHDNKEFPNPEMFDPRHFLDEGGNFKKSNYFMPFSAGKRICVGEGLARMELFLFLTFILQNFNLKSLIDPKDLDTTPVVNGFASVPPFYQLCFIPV
Chain of Cytochrome P450 2D6 (Homo sapiens) (P10635 whole entry, looked up): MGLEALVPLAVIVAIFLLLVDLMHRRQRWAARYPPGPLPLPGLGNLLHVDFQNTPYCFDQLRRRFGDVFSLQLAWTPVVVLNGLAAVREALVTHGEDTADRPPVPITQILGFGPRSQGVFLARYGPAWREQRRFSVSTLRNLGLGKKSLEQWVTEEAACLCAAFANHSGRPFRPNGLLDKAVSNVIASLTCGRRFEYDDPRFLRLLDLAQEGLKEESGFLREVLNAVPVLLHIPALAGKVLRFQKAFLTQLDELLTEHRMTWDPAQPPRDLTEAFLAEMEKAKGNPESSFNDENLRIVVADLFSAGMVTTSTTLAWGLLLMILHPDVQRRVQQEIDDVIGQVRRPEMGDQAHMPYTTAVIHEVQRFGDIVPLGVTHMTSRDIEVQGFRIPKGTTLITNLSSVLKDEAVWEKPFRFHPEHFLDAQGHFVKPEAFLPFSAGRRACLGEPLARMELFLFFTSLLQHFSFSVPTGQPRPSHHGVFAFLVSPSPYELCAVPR
Chain of Cytochrome P450 3A4 (Homo sapiens) (P08684 whole entry, looked up): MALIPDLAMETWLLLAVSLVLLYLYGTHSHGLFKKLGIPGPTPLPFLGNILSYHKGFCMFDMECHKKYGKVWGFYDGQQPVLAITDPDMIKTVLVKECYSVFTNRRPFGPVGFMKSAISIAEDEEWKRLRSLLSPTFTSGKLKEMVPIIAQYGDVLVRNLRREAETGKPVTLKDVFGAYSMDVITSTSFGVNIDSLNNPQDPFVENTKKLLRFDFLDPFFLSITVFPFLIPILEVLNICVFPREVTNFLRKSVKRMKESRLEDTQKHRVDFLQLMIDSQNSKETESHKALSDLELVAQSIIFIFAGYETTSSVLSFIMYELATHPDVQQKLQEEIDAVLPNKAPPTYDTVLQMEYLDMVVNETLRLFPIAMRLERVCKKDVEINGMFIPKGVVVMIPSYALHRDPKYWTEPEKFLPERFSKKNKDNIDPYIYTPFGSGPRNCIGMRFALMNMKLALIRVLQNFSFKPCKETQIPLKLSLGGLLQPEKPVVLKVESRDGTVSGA
Chain of Cytochrome P450 2C9 (Homo sapiens) (P11712 whole entry, looked up): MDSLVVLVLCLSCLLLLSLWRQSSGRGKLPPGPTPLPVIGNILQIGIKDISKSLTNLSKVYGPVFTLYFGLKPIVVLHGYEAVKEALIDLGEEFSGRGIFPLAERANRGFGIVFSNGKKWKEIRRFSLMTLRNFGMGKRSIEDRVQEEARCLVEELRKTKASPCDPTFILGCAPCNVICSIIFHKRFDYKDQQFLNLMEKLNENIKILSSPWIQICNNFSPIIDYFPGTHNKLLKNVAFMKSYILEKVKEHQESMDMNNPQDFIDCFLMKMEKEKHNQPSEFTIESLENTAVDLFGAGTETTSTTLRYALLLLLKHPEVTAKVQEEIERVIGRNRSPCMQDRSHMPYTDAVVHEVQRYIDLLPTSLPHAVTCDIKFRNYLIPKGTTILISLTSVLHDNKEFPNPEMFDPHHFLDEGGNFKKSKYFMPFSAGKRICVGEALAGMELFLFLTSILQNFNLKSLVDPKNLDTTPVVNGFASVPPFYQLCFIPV

Compound: CO[C@H]1COC(=O)C/C=C\[C@@H](C)COC(=O)[C@H]2CCCN2C(=O)C/C=C\[C@H]1C
- Potency [1]: inactive
- activation [2]: 11.3%

Compound: CC(O)CCCCCCC/C=C/C=C/C(N)=O (centres undefined)
- Potency [1]: inactive
- Potency [3]: inactive
- Potency [4]: inactive

Compound: COc1ccc(B(O)O)cc1
- Potency [5]: inactive

Compound: C#CCCCO/N=C1/[C@H]2O[C@@H]2[C@@H](O)[C@H]2[C@H]1CCn1c(=O)n(Cc3cc4c(cc3Cl)OCO4)c(=O)n12
- Potency [1]: inactive
- Potency [4]: inactive

Compound: CC(=O)Oc1ccc(/C=C/C(=O)CC2OC(Oc3cc(OC(C)=O)c4c(c3)O[C@@H](c3ccc(OC(C)=O)cc3)CC4=O)C(OC(C)=O)C(OC(C)=O)C2OC(C)=O)cc1 (some centres undefined)
- Potency [5]: inactive

Compound: COc1cc(O)c(C(=O)/C=C/c2ccccc2)c(O)c1
- Potency [1]: 2000 nM (active)
- Potency [3]: inactive
- Potency [4]: 1580 nM (active)

Compound: Cn1c(N)c(C(=O)COC(=O)c2cc(C(F)(F)F)nc3c(C(F)(F)F)cccc23)c(=O)n(C)c1=O
- Potency [5]: inactive

Compound: COc1ccc(O[C@H]2C=C[C@@H](c3ccccc3)O[C@H]2COC(=O)N2CCCCC2)cc1
- Potency [1]: 2510 nM (active)
- Potency [4]: 501 nM (active)

Compound: COC(=O)[C@@H]1C[C@@]2(O)[C@H](O)[C@H](O)[C@H](O)C[C@H]2N1CC1CCCCC1
- Potency [5]: inactive

Compound: CCCCCCC1=Cc2cc(OC)c(OC)cc2C(C(C(C)=O)C(=O)OC)O1 (centres undefined)
- Potency [1]: inactive
- Potency [3]: inactive
- Potency [4]: 3160 nM (active)
